The values below come from PubChem BioAssay.

Activity calls are given as the source filed them.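 Rule for the calls, unless noted: active = compounds lowering colon cancer cell viability after pretreatment blocking the GSK3B kinase; inactive = the rest.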 Starred links: 1 amine or outer side, 2 acyl side, 3 side chain; linkers in the order of their positions; H or OH if unused. Positions of bridges follow the written chain, without caps; N, C: chain ends. Non-standard residues stand in square brackets, D forms with d. Residues, ends and D or L forms follow the SMILES beside them. ξ: configuration not given here. *: point of attachment. ΔAla(3-NHCONH2) = NC(=O)NC=C(N)C(=O)O; X1 = NC1=NCCC(C(N[*:1])C(=O)[*:2])N1; ξβ3hOrn = NCCCC(N)CC(=O)*; Dap = NC[CH](N)C(=O)O

The nature of assay [1]: Wnt pathway potentiators raising nuclear beta-catenin – imaging, WNT3A-conditioned medium, mouse C2C12, NPC library, primary screen (AID 1117326; in the data active = nuclear beta-catenin stimulation mostly above about 4.2%, no sharp cut-off; inactive = mostly below about 10%; note: reference of the scale not given here). The note with it: stronger effect = higher value.
Assay [2] in a line: stimulators of insulin release from INS-1E, primary screen, cell-based, 5 mM glucose, NPC library (AID 1117329;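 active = compound raises insulin release from rat beta cells at 5 mM glucose, no numeric limit stated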; note: reference of the scale not given here). The note with it: rat INS-1E insulin secretion, at 10 µM, stronger effect = higher value.
A short description of assay [3]: growth inhibition of GSK3B-pretreated HCT116 cells – cell-based, CellTiter-Glo, 0.2 to 20 µM (AID 1117336). The note with it: HCT116 viability after GSK3B inhibitor, at 20 µM, stronger effect = higher value.
The nature of assay [4]: inhibition of endothelial tube formation, primary screen, imaging, VEGF stimulated, CD31 staining, tube area, NPC library (AID 1117340;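 active = compound that reduces growth-factor-driven endothelial tube area in a mixed cell culture, no cutoff stated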). The note with it: VEGF-stimulated ADSC/ECFC co-culture, at 10 µM, stronger effect = higher value.
Assay [5] in a line: GLP1 release stimulators, primary, NCI-H716, NPC library (AID 1117341;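 active = compound raises GLP1 secretion from the human gut endocrine cells, with no numeric limit stated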; note: reference of the scale not given here). The note with it: NCI-H716 cells, at 10 µM, stronger effect = higher value.
Assay [6] is described as follows: HCT116 colon cancer cell growth inhibition, primary screen, CellTiter-Glo luminescence, NPC library (AID 1117342;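 active = compounds that lower survival of HCT116 colon cancer cells in the luminescence readout, no numeric limit stated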). The note with it: at 20 µM (top of the series). In general terms: ATP-based viability assays read luminescence as a measure of living cells.
Assay [7] is described as follows: reduced SW480 viability measured with CellTiter-Glo, NPC library, primary (AID 1117343;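 active = compounds that lower viability of the colon cancer cells in the luminescence readout, with no numeric limit stated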). The note with it: CellTiter-Glo luminescence; at 20 µM (top of the series).
The nature of assay [8]: NPC library primary testing for decreased DLD-1 cell viability via CellTiter-Glo (AID 1117346;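 active = compounds that lower survival of DLD-1 colon cancer cells in the luminescence readout, no cutoff given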). The note with it: DLD-1 viability, CellTiter-Glo luminescence; at 20 µM (top of the series).

As for `CCOC(=O)[C@H](CCc1ccccc1)N[C@@H](C)C(=O)N(CC(=O)O)C1Cc2ccccc2C1`, the nuclear beta-catenin stimulation is 1% (inactive) in assay [1] (at 10 µM) and 0.4% in assay [1] (stimulation, at 2 µM). The insulin secretion stimulation in assay [2] is 1.15% (inactive). Further, the viability decrease in assay [3] is -0.3% (inactive). Further, the tube area decrease in assay [4] was 4.9% (inactive). In assay [5], the GLP1 secretion stimulation was 3.1% (inactive). The inhibition of viability in assay [6] was 10.2% (inactive). For the same compound, the viability decrease (inhibition) was -7.1% (inactive) in assay [7] and -2.9% (inactive) in assay [8].

For the compound `CC(C)CCCC(C)CCCC(C)CCCCC(C)CCCC(C)CCCC(C)C` (centres undefined), the nuclear beta-catenin stimulation in assay [1] (at 10 µM) is -1.2% (inactive); in assay [1] (stimulation, at 2 µM), -0.8%. Also, in assay [2], the insulin secretion stimulation is -1.6% (inactive). Moreover, the viability decrease in assay [3] is -26.9% (inactive). The tube area decrease in assay [4] was 4.8% (inactive). For the same compound, in assay [5], the GLP1 secretion stimulation was -2.5% (inactive). For the same compound, the inhibition of viability in assay [6] was -10.1% (inactive). In addition, the viability decrease (inhibition) is 22.4% (inactive) in assay [7] and -26.5% (inactive) in assay [8].

In the case of `CC1(C)S[C@@H]2[C@H](NC(=O)Cc3ccccc3)C(=O)N2[C@H]1C(=O)O` (tested in a mixture with another compound), the nuclear beta-catenin stimulation in assay [1] (at 10 µM) was 0.8% (inactive); in assay [1] (stimulation, at 2 µM), -0.3%. Further, in assay [2], the insulin secretion stimulation is -0.8% (inactive). Besides, the viability decrease in assay [3] was -4.9% (inactive). Also, in assay [4], the tube area decrease was -6.3% (inactive). In addition, the GLP1 secretion stimulation in assay [5] is -3.4% (inactive). For the same compound, the inhibition of viability in assay [6] is -7.93% (inactive). For the same compound, the viability decrease (inhibition) was -25.3% (inactive) in assay [7] and -12.1% (inactive) in assay [8].

Take `Nc1ccc(O)cc1`: the nuclear beta-catenin stimulation was 18.2% (inactive) in assay [1] (at 10 µM) and 2% in assay [1] (stimulation, at 2 µM). The insulin secretion stimulation in assay [2] is 1% (inactive). Moreover, the viability decrease in assay [3] was 99.1% (active). For the same compound, the tube area decrease in assay [4] was 60.9% (active). For the same compound, the GLP1 secretion stimulation in assay [5] is -3.8% (inactive). Moreover, the inhibition of viability in assay [6] was 99.3% (active). For the same compound, the viability decrease (inhibition) was 102% (active) in assay [7] and 62.6% (active) in assay [8].

Turning to `NCCCC(N)CC(=O)NCC1NC(=O)C(CO)NC(=O)C(N)CNC(=O)C(C2CCN=C(N)N2)NC(=O)C(=CNC(N)=O)NC1=O` (stereo not drawn) (H-[Dap]S[Dap](ξβ3hOrn)[ΔAla(3-NHCONH2)][X1]; lactam 1-C; configuration not given here), the nuclear beta-catenin stimulation in assay [1] (at 10 µM) was 0.2% (inactive); in assay [1] (stimulation, at 2 µM), 1.8%. The insulin secretion stimulation in assay [2] is -0.9% (inactive). Moreover, the viability decrease in assay [3] is 3.9% (inactive). Also, the tube area decrease in assay [4] is -1% (inactive). Besides, the GLP1 secretion stimulation in assay [5] is -1.3% (inactive). In assay [6], the inhibition of viability was -22.2% (inactive). The viability decrease (inhibition) in assay [7] was -3.4% (inactive); in assay [8], -12% (inactive).

In the case of `CC(NN)c1ccccc1` (centres undefined), the nuclear beta-catenin stimulation in assay [1] (at 10 µM) was 1.9% (inactive); in assay [1] (stimulation, at 2 µM), -2.2%. The insulin secretion stimulation in assay [2] was 3.35% (inactive). Further, in assay [3], the viability decrease is 13.8% (inactive). Further, in assay [4], the tube area decrease is -6.7% (inactive). Besides, the GLP1 secretion stimulation in assay [5] is -0.4% (inactive). For the same compound, the inhibition of viability in assay [6] is 9.9% (inactive). The viability decrease (inhibition) in assay [7] was 4.9% (inactive); in assay [8] it was 14.8% (inactive).

`O=C1[C@@H]2[C@H]3CC[C@H](C3)[C@@H]2C(=O)N1CCCCN1CCN(c2ncccn2)CC1`: the nuclear beta-catenin stimulation in assay [1] (at 10 µM) is 10% (inactive); in assay [1] (stimulation, at 2 µM), 34.2%. For the same compound, the insulin secretion stimulation in assay [2] was 3.2% (inactive). Also, the viability decrease in assay [3] is -0.8% (inactive). Moreover, the tube area decrease in assay [4] was 0.8% (inactive). Also, in assay [5], the GLP1 secretion stimulation is 1.5% (inactive). Besides, the inhibition of viability in assay [6] is 45.5% (inactive). The viability decrease (inhibition) in assay [7] was 12.8% (inactive); in assay [8] it was 1.2% (inactive).

`Cc1cc(C)c(NC(=O)CN(CC(=O)O)CC(=O)O)c(C)c1Br`: the nuclear beta-catenin stimulation is 1.9% (inactive) in assay [1] (at 10 µM) and 0.6% in assay [1] (stimulation, at 2 µM). Also, in assay [2], the insulin secretion stimulation is 0.25% (inactive). The viability decrease in assay [3] was 29.2% (inactive). For the same compound, the tube area decrease in assay [4] was -4.1% (inactive). Moreover, the GLP1 secretion stimulation in assay [5] was -3.7% (inactive). The inhibition of viability in assay [6] is 13.3% (inactive). In addition, the viability decrease (inhibition) in assay [7] was 4.7% (inactive); in assay [8], -14.9% (inactive).

With `CCOC(=O)Cn1cccc1-c1nc(-c2ccc(OC)cc2)c(-c2ccc(OC)cc2)s1`, the nuclear beta-catenin stimulation in assay [1] (at 10 µM) is -0.6% (inactive); in assay [1] (stimulation, at 2 µM) it was -1.4%. Moreover, the insulin secretion stimulation in assay [2] is 1.9% (inactive). Also, the viability decrease in assay [3] is 35.5% (inactive). In assay [4], the tube area decrease was 6.7% (inactive). In addition, in assay [5], the GLP1 secretion stimulation is -0.1% (inactive). In addition, the inhibition of viability in assay [6] is 46% (inactive). Further, the viability decrease (inhibition) is 88.2% (active) in assay [7] and 77.5% (active) in assay [8].

In the case of `CN[C@@H]1[C@@H](O)[C@@H](O[C@@H]2[C@H](O)[C@H](O[C@H]3OC(CN)=CC[C@H]3N)[C@@H](N)C[C@H]2N)OCC1(C)O` (some centres undefined), the nuclear beta-catenin stimulation in assay [1] (at 10 µM) was 3.9% (inactive); in assay [1] (stimulation, at 2 µM) it was 5.2%. For the same compound, the insulin secretion stimulation in assay [2] is 0.6% (inactive). For the same compound, in assay [3], the viability decrease was -9.1% (inactive). The tube area decrease in assay [4] is 0.1% (inactive). For the same compound, the GLP1 secretion stimulation in assay [5] was 2.9% (inactive). Further, the inhibition of viability in assay [6] is -0.03% (inactive). Besides, the results for the viability decrease (inhibition) in assay [7] and in assay [8] were -9.1% (inactive) and -8.2% (inactive), respectively.

In the case of `CCCCC(C)(O)CC=C[C@H]1[C@H](O)CC(=O)[C@H]1CCCCCCC(=O)OC` (some centres undefined), the nuclear beta-catenin stimulation in assay [1] (at 10 µM) is -0.9% (inactive); in assay [1] (stimulation, at 2 µM), 2.4%. The insulin secretion stimulation in assay [2] is 0.9% (inactive). In addition, in assay [3], the viability decrease was -0.5% (inactive). In assay [4], the tube area decrease is -9.4% (inactive). In assay [5], the GLP1 secretion stimulation is -1.9% (inactive). The inhibition of viability in assay [6] was -12.9% (inactive). Besides, the viability decrease (inhibition) in assay [7] was -17.2% (inactive); in assay [8] it was 66.4% (active).

In the case of `CCc1cccc2c(CCO)c[nH]c12`, the nuclear beta-catenin stimulation in assay [1] (at 10 µM) was 1.1% (inactive); in assay [1] (stimulation, at 2 µM), 0.4%. Further, the insulin secretion stimulation in assay [2] was 0.7% (inactive). In addition, the viability decrease in assay [3] is 12.2% (inactive). The tube area decrease in assay [4] was -19.3% (inactive). The GLP1 secretion stimulation in assay [5] is 0.1% (inactive). Moreover, in assay [6], the inhibition of viability was -1.1% (inactive). The figures for the viability decrease (inhibition) in assay [7] and in assay [8] were -18% (inactive) and -6.5% (inactive), respectively.

`CCOC(=O)c1ccc(OCCN2C[C@H](O)[C@@H](O)[C@H](O)[C@H]2CO)cc1`: the nuclear beta-catenin stimulation in assay [1] (at 10 µM) was 1.7% (inactive); in assay [1] (stimulation, at 2 µM) it was 0.9%. The insulin secretion stimulation in assay [2] is 0.1% (inactive). In assay [3], the viability decrease is -17.2% (inactive). Moreover, the tube area decrease in assay [4] was 10.1% (inactive). For the same compound, the GLP1 secretion stimulation in assay [5] is -1% (inactive). In addition, the inhibition of viability in assay [6] was -40.4% (inactive). In addition, the viability decrease (inhibition) in assay [7] was -62.9% (inactive); in assay [8] it was -12.5% (inactive).

In the case of `O=C(O)c1cc(O)c2c(c1)[O][Bi][O]2`, the nuclear beta-catenin stimulation in assay [1] (at 10 µM) was -2.2% (inactive); in assay [1] (stimulation, at 2 µM), 1%. The insulin secretion stimulation in assay [2] is -0.6% (inactive). Moreover, the viability decrease in assay [3] is -0.3% (inactive). For the same compound, the tube area decrease in assay [4] was 11.1% (inactive). Also, in assay [5], the GLP1 secretion stimulation is -0.5% (inactive). Besides, the inhibition of viability in assay [6] was 4.4% (inactive). Also, the viability decrease (inhibition) is 26.3% (inactive) in assay [7] and 0.3% (inactive) in assay [8].

On to `O=C(OCCN1CCOCC1)c1cccnc1Nc1cccc(C(F)(F)F)c1`, for which the nuclear beta-catenin stimulation in assay [1] (at 10 µM) was 1.2% (inactive); in assay [1] (stimulation, at 2 µM) it was -0.8%. Moreover, in assay [2], the insulin secretion stimulation is -0.1% (inactive). In addition, the viability decrease in assay [3] was 42% (inactive). For the same compound, the tube area decrease in assay [4] is 8.9% (inactive). Further, the GLP1 secretion stimulation in assay [5] was 3.6% (inactive). Moreover, in assay [6], the inhibition of viability is 55.9% (active). Besides, the viability decrease (inhibition) in assay [7] is 62.3% (active); in assay [8], 28.3% (inactive).

Take `CCN(CC)CC(=O)Nc1c(C)cccc1C(=O)OC`: the nuclear beta-catenin stimulation in assay [1] (at 10 µM) is 0% (inactive); in assay [1] (stimulation, at 2 µM), 0.3%. In addition, the insulin secretion stimulation in assay [2] was 0.7% (inactive). For the same compound, in assay [3], the viability decrease is -3% (inactive). For the same compound, the tube area decrease in assay [4] was 27.1% (inactive). Besides, in assay [5], the GLP1 secretion stimulation is 4.8% (inactive). In addition, the inhibition of viability in assay [6] was -7.9% (inactive). Also, the values for the viability decrease (inhibition) in assay [7] and in assay [8] were -13.2% (inactive) and -17.2% (inactive), respectively.
